PubChem BioAssay (NCI)
This is part of a sample that, as a whole, favours compounds with a hit. Of some 79,000 tested, about 15% had one in any assay. Unmarked numbers belong to inactive results. Active and inactive are the calls of the source. Cut-off read from the data, not from the text of the source: active = growth inhibition above about 70%; inactive = the rest.

Assay: NCI Yeast Anticancer Drug Screen. Data for the rad50 strain (AID 155);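 note: 0% = growth of vehicle-only cultures of the same strain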
Conditions: S. cerevisiae rad50 strain growth inhibition; at 50.0 µM; stronger effect = higher value
In short: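 Inhibition values express reduced yeast growth in compound-treated cultures relative to vehicle-treated controls.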

In order of rising growth inhibition:
1. CN1CN(c2ccccc2)C2(CCN(Cc3csc4ccccc34)CC2)C1=O  -50.9%
2. Nc1noc(N)n1  -43%
3. N#CC(C#N)=Cc1ccc(C=C(C#N)C#N)cc1  -30.4%
4. CCCCCCCC(N)CC(=O)O (stereo not given)  -24.2%
5. CC1=CC23C(COC(=O)C24CO4)C(C(=O)O)=CC3C1C (stereo not given)  -22.8%
6. NC(=O)Cc1ccccc1  -17.1%
7. CC(C)NC(=O)N1C2C3CCC(C)(OC3(C)C)C21 (stereo not given)  -16.5%
8. O=C(COc1ccc(Cl)cc1)Nc1ccc(Cl)cc1C(=O)c1ccccc1  -15.8%
9. CN(N)/N=N/c1nc[nH]c1[N+](=O)[O-]  -11.9%
10. O=C1OC(Br)c2ccccc21 (stereo not given)  -11.4%
11. OCCC[n+]1cccc2ccccc21  -11.2%
12. CCC(=O)[O-].CCC(=O)[O-].N.N.N.N.[Co+3].[O-][Cl+3]([O-])([O-])[O-]  -9.55%
13. C[C@H](O)CCC(=O)c1ccoc1  -5.65%
14. C1=C(c2ccccc2)CCN(C2(c3ccccc3)CCCCC2)C1  -5.6%
15. CCCCOC(=O)c1ccccc1C(=O)OCc1ccccc1  -3.45%
16. CC1=CC(=O)C2=C(C)C[C@H](O)[C@@H]3[C@H](OC(=O)[C@H]3C)[C@@H]12  -2.45%
17. Cc1cc(F)ccc1[As](=O)(O)O  -0.55%
18. Cn1c(=O)oc(=O)c2ccccc21  -0.45%
19. COC(=O)C1=CCCN(C)C1  0.15%
20. CC(=O)Nc1ccc([As](=O)(O)O)cc1[N+](=O)[O-]  0.85%
21. CCOC(=S)S.[Ag]  1.6%
22. N#CC(C#N)C1CN2CCC1CC2 (stereo not given)  1.95%
23. Oc1cccc(/C=N\NC(=S)NC2CN3CCC2CC3)c1 (stereo not given)  2.85%
24. COc1ccc2c(c1)C1(C=N2)CCN(C(C)=O)CC1  3.25%
25. O=[As](O)(O)Cc1ccccc1  3.75%
26. C/C=C/C(=O)O  4.3%
27. CC(C)=CC1C(C(=O)OCc2cc3c(cc2Cl)OCO3)C1(C)C (stereo not given)  8.65%
28. CN(C)CCCN1CCCCC1  8.7%
29. CCOC(=O)/C(=C\c1ccc(N(C)C)cc1)[Se]c1ccccc1  12.7%
30. Cc1ccc(S(N)(=O)=O)cc1 (tested in a mixture with another compound)  14.9%
31. O=C(CC(O)C(Cl)(Cl)Cl)CC(O)C(Cl)(Cl)Cl (stereo not given)  15%
32. CN(C(=O)CCl)c1ccccc1  15.3%
33. Oc1ccccc1C=NCCN=Cc1ccccc1O.[Cu]  15.4%
34. Nc1ccc(Sc2ccc(N)cc2)cc1  15.5%
35. Nc1ccc(Cl)cc1.Nc1ccc(Cl)cc1.Nc1ccc(Cl)cc1.O=C([O-])C(=O)[O-].O=C([O-])C(=O)[O-].[H+].[Ru+5]  18.4%
36. Oc1ccccc1C=NC1CCCCC1N=Cc1ccccc1O.[Ni] (stereo not given)  18.7%
37. CC(NC1=NCCO1)c1ccsc1 (stereo not given)  21.9%
38. O=C1CC=C2C3CC4N(CCC45c4ccccc4N1C25)C/C3=C\CO (stereo not given)  22.8%

With `Clc1ccc(C(c2ccc(Cl)cc2)c2ccccn2)cc1` the growth inhibition was 98.5% (active).
With `COc1ccc2nc3c4ccccc4scc-3c2c1` the growth inhibition was 99.4% (active).
